# Assay results published in PubChem BioAssay.
# For part of these data: Entries with a potency or affinity are not part of this list. The source made the active and inactive calls.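 The calls were made as follows, unless noted: active = primary screen hit whose fluorescence ratio, in both repeats, exceeds the weak agonist control mean by 3 SD; inactive = the rest.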
# Tests used:
# [1] = system: TRPC4 beta (transient receptor potential cation channel C4), mouse; assay: TRPC4 cation channel opening, retest – cell-based, Fluo4 calcium, HEK293 TRPC4beta/mu-opioid, duplicates, 10 µM, confirmation (AID 2426;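 active = fluorescence ratio normalized to control raised more than 50% in primary screen plus both repeat runs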;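 as to activation: percent rise of integrated ratio over buffer wells lacking compound which define 0%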); settings: Fluo4 calcium fluorescence, at 10 µM; stronger effect = higher value
# [2] = system: transient receptor potential cation channel C4 beta (TRPC4), mouse; assay: TRPC4 cation channel opening, second retest – cell-based, second round, Fluo4, HEK293 TRPC4beta/mu-opioid, 1 µM, confirmation (AID 2461;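 active = primary screen active and over 50% activation in each of two duplicate runs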); settings: Fluo4 calcium fluorescence, at 1 µM; stronger effect = higher value
# [3] = system: TRPC4 (transient receptor potential cation channel C4 beta), mouse; assay: potentiation of DAMGO EC20 TRPC4 response – cell-based, second round, Fluo-4, HEK293 TRPC4beta/mu-opioid, 1 µM, confirmation (AID 2554); settings: DAMGO EC20, Fluo-4 calcium flux, at 1 µM; stronger effect = higher value
# [4] = system: TRPC4 beta (transient receptor potential cation channel C4), mouse; assay: potentiation of DAMGO EC20 TRPC4 response – cell-based, Fluo-4, HEK293 TRPC4beta/mu-opioid, confirmation (AID 2555;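 active = primary screen hit whose calcium fluorescence ratio, in both repeats, exceeds the weak agonist control mean by 3 SD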); settings: DAMGO EC20, Fluo-4 calcium flux, at 10 µM; stronger effect = higher value
# [5] = molecular target: Short transient receptor potential channel 4 (Mus musculus) (UniProt Q9QUQ5); assay: blockers of DAMGO-evoked TRPC4 calcium flux – cell-based, Fluo4, HEK293 TRPC4beta/mu-opioid, confirmation (AID 2636;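 active = calcium signal cut by more than 3 SD below the full-agonist control yet still positive, in both repeats and the earlier primary screen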); settings: at 10 µM; stronger effect = higher value
# [6] = molecular target: Short transient receptor potential channel 4 (Mus musculus) (UniProt Q9QUQ5); assay: blockers of DAMGO-evoked TRPC4 calcium flux – cell-based, second round, Fluo4, HEK293 TRPC4beta/mu-opioid, 1 µM, confirmation (AID 2637;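 active = calcium signal ratio cut to more than 3 SD under the fully stimulated control mean yet still positive, in both repeats and the primary screen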); settings: at 1 µM; stronger effect = higher value
# [7] = molecular target: Short transient receptor potential channel 4 (Mus musculus) (UniProt Q9QUQ5); assay: calcium entry via TRPC4 opening agents – cell-based, HEK293 TRPC4/mu-opioid, Fluo-4 calcium, dose response (AID 434937;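 active = primary screen activator hit with a dose response curve and TRPC4 channel activation at any tested dose; inactive = no activation, no dose response, or not a primary hit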)
# [8] = molecular target: Short transient receptor potential channel 4 (Mus musculus) (UniProt Q9QUQ5); assay: potentiation of DAMGO-evoked TRPC4 calcium signal – cell-based, HEK293 TRPC4/mu-opioid, Fluo-4 calcium, EC20 DAMGO, dose response (AID 434941;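 active = earlier screen potentiator hit that boosts the TRPC4 ion channel at some dose, with a dose response; inactive = no potentiation, no dose response, or not a prior hit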;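 also: calcium entry triggered by an EC20 dose of DAMGO at the co-expressed mu-opioid receptor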)
# [9] = molecular target: Short transient receptor potential channel 4 (Mus musculus) (UniProt Q9QUQ5); assay: block of DAMGO-driven TRPC4 calcium entry – cell-based, HEK293 TRPC4/mu-opioid, Fluo-4 calcium, dose response (AID 434942;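 active = primary screen inhibitor hit that blocks the TRPC4 channel at some tested dose, yielding a dose curve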)
# [10] = molecular target: Short transient receptor potential channel 6 (Mus musculus) (UniProt Q61143); assay: TRPC6 blockade by TRPC4 inhibitor hits – cell-based, HEK293, membrane potential dye, duplicate, selectivity assay for TRPC4 inhibitor project, confirmation (AID 434948;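 active = active in primary screen and both duplicates, each dropping signal beyond three positive-control SD with fluorescence still positive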); settings: HEK293 TRPC6, membrane potential dye fluorescence, at 10 µM, stimulated with maximal-effect acetylcholine; stronger effect = higher value
# [11] = molecular target: Short transient receptor potential channel 6 (Mus musculus) (UniProt Q61143); assay: TRPC6 opening by TRPC4 activator hits – cell-based, HEK293, membrane potential dye, duplicate, selectivity assay for TRPC4 activator project, confirmation (AID 434950;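 active = membrane potential signal rise above negative control mean plus 3 SD in both duplicates, also active in the earlier TRPC4 screen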;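 as to activation: 0% = buffer only wells and 100% = acetylcholine maximal-effect wells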); settings: HEK293 TRPC6, membrane potential fluorescence, at 10 µM; activation: stronger effect = higher value; outcome: activation
# [12] = molecular target: Short transient receptor potential channel 6 (Mus musculus) (UniProt Q61143); assay: positive modulators of mouse TRPC6 channel – HEK293 cells, membrane potential dye, duplicate, selectivity assay for TRPC4 potentiator project, confirmation (AID 434952;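 active = compound raising the membrane signal above positive-control mean plus 3 SD in both repeats, and a primary screen hit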); settings: HEK293 TRPC6, membrane potential dye fluorescence, at 10 µM, maximal acetylcholine added after compound; stronger effect = higher value
# [13] = molecular target: Short transient receptor potential channel 4 (Mus musculus) (UniProt Q9QUQ5); assay: calcium flux activators in TRPC4/5HT1a cells, counter-screen for TRPC4 activator project, cell-based, second counter screen, HEK293 TRPC4/5HT1a, Fluo-4 (AID 434977;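 active = calcium signal rise above buffer-control mean plus 5 SD in both duplicates, and also a hit in the primary screen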;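 as to activation: plate controls were assay buffer for no effect and maximal serotonin response for full effect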); settings: Fluo-4 calcium flux, at 10 µM; stronger effect = higher value
# [14] = serotonin-gated TRPC4 signal block – cell-based, second counter screen, HEK293 TRPC4/5HT1a, Fluo-4, counter-screen for TRPC4 inhibitor project, confirmation (AID 434978;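 active = primary screen active whose calcium signal fell more than 3 SD beyond the full-serotonin control mean in both duplicate plates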;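 as to outcome: serotonin given first at submaximal then at maximal dose after compound preincubation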); settings: Fluo-4 calcium flux, at 10 µM, serotonin added to trigger calcium flux; stronger effect = higher value
# [15] = system: TRPC4 (mouse), co-expressed with 5HT1a in HEK293; assay: enhancement of serotonin-evoked TRPC4 response – cell-based, second counter screen, HEK293 TRPC4/5HT1a, Fluo-4, counter-screen for TRPC4 potentiator project, confirmation (AID 434979;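 active = signal rise over 3 SD above mean of control wells given weak agonist, in both repeats and first screen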); settings: Fluo-4 calcium flux, at 10 µM, serotonin added at its EC20 dose; stronger effect = higher value
# [16] = nonspecific calcium rise without TRPC4 – cell-based, HEK293 mu-opioid receptor line, counter-screen for TRPC4 activator project, confirmation (AID 449723;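 active = hit in primary screen, with calcium signal over 5 SD above buffer well mean in both duplicates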;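 also: counter screen cells carry the mu-opioid receptor alone and lack TRPC4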); settings: HEK293 mu-opioid cells, Fluo-4 calcium fluorescence, at 10 µM; stronger effect = higher value
# [17] = nonspecific potentiation of DAMGO calcium response – cell-based, HEK293 mu-opioid receptor line, counter-screen for TRPC4 allosteric potentiator project, confirmation (AID 449724;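 active = calcium signal rise more than 3 SD above the low-dose agonist control mean, in both duplicate plates and the primary screen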); settings: HEK293 mu-opioid receptor cells, Fluo-4 calcium flux, at 10 µM, compound added before EC20 DAMGO stimulus; stronger effect = higher value
# Short transient receptor potential channel 6 (Mus musculus), sequence (Q61143 whole entry, looked up): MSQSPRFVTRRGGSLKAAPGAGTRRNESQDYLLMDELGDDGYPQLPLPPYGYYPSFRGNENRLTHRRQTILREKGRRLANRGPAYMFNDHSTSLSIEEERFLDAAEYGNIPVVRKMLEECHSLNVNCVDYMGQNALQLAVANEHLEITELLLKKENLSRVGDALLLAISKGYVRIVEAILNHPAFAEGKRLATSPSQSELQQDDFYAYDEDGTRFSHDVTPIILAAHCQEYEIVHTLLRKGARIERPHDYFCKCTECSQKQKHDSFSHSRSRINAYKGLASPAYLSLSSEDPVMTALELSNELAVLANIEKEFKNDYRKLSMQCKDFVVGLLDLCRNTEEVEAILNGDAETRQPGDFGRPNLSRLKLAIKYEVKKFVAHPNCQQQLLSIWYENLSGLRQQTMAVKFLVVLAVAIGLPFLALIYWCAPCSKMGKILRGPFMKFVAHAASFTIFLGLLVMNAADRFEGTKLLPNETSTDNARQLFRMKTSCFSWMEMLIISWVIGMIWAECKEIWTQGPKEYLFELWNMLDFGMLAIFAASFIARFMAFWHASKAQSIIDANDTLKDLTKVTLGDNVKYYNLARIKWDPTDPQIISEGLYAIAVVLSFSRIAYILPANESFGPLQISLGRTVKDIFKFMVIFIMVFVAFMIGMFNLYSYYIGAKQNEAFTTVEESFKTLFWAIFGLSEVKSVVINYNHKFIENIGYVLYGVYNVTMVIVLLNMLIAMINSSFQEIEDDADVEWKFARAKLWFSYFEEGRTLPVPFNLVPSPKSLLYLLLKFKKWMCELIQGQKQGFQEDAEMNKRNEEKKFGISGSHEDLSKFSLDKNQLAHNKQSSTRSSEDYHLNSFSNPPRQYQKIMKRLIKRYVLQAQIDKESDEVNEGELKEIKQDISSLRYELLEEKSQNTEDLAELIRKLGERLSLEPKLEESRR
# Short transient receptor potential channel 4 (Mus musculus), sequence (Q9QUQ5 whole entry, looked up): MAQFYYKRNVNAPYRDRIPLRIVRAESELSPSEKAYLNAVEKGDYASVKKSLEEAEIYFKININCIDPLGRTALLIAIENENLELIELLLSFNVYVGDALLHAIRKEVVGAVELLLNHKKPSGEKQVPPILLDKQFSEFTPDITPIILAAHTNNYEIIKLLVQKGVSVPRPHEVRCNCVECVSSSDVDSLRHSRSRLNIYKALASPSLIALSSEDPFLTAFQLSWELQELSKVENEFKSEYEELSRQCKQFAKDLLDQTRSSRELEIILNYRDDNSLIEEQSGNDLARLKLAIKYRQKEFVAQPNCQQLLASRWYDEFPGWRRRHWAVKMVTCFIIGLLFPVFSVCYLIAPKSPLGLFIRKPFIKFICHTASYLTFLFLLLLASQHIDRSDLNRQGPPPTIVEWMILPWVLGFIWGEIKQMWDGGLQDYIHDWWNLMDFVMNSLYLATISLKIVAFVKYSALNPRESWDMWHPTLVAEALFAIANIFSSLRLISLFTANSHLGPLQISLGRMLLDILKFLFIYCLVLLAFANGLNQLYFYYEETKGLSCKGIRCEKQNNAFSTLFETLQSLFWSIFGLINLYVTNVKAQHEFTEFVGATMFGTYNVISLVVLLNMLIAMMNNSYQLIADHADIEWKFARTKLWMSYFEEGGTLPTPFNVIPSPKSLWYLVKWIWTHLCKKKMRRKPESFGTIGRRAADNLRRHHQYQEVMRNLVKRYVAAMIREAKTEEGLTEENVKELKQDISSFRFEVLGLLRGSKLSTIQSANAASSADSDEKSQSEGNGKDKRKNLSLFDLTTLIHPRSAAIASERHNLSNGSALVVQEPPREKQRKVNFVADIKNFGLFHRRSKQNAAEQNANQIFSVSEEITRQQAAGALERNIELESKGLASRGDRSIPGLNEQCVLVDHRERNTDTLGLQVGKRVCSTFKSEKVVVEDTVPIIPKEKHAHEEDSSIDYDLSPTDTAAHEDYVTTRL
structure (smiles),measurement,setting,value
O=C(c1ccccc1F)N1CCN(c2ccc([N+](=O)[O-])cc2-n2cccc2)CC1,outcome,[1],inactive
same,outcome,[2],inactive
same,outcome,[3],inactive
same,potentiation,[4],20% (active)
same,outcome,[5],inactive
same,outcome,[6],inactive
same,outcome,[7],inactive
same,outcome,[8],inactive
same,outcome,[9],inactive
same,outcome,[10],inactive
same,outcome,[11],inactive
same,outcome,[12],inactive
same,outcome,[13],inactive
same,outcome,[14],inactive
same,potentiation,[15],17.1% (active)
same,outcome,[16],inactive
same,outcome,[17],inactive
CC1CCN(CCCCOc2ccc([N+](=O)[O-])cc2)CC1,outcome,[1],inactive
same,outcome,[2],inactive
same,outcome,[3],inactive
same,outcome,[4],inactive
same,outcome,[5],inactive
same,outcome,[6],inactive
same,outcome,[7],inactive
same,outcome,[8],inactive
same,outcome,[9],inactive
same,outcome,[10],inactive
same,outcome,[11],inactive
same,outcome,[12],inactive
same,outcome,[13],inactive
same,outcome,[14],inactive
same,outcome,[15],inactive
same,outcome,[16],inactive
same,outcome,[17],inactive
Cc1oc(-c2ccc(Cl)cc2)nc1CS(=O)CC(=O)NCCCN(C)C1CCCCC1 (stereo not given),outcome,[1],inactive
same,outcome,[2],inactive
same,outcome,[3],inactive
same,outcome,[4],inactive
same,outcome,[5],inactive
same,outcome,[6],inactive
same,outcome,[7],inactive
same,outcome,[8],inactive
same,outcome,[9],inactive
same,outcome,[10],inactive
same,outcome,[11],inactive
same,outcome,[12],inactive
same,outcome,[13],inactive
same,outcome,[14],inactive
same,outcome,[15],inactive
same,outcome,[16],inactive
same,outcome,[17],inactive
O=S(=O)(Cc1ccccc1)N1CCC(c2nc(-c3cccs3)no2)CC1,outcome,[1],inactive
same,outcome,[2],inactive
same,outcome,[3],inactive
same,potentiation,[4],13% (active)
same,outcome,[5],inactive
same,outcome,[6],inactive
same,outcome,[7],inactive
same,outcome,[8],inactive
same,outcome,[9],inactive
same,outcome,[10],inactive
same,outcome,[11],inactive
same,outcome,[12],inactive
same,outcome,[13],inactive
same,outcome,[14],inactive
same,potentiation,[15],11.4% (active)
same,outcome,[16],inactive
same,outcome,[17],inactive
CC(OC(=O)Cn1cnc2c1c(=O)n(C)c(=O)n2C)C(=O)Nc1ccc(Cl)cc1 (stereo not given),outcome,[1],inactive
same,outcome,[2],inactive
same,outcome,[3],inactive
same,outcome,[4],inactive
same,outcome,[5],inactive
same,outcome,[6],inactive
same,outcome,[7],inactive
same,outcome,[8],inactive
same,outcome,[9],inactive
same,outcome,[10],inactive
same,outcome,[11],inactive
same,outcome,[12],inactive
same,outcome,[13],inactive
same,outcome,[14],inactive
same,outcome,[15],inactive
same,outcome,[16],inactive
same,outcome,[17],inactive
CN(C)CCCOC(=O)c1ccc(Cl)cc1Cl,outcome,[1],inactive
same,outcome,[2],inactive
same,potentiation,[3],16% (active)
same,potentiation,[4],8% (active)
same,outcome,[5],inactive
same,outcome,[6],inactive
same,outcome,[7],inactive
same,outcome,[8],inactive
same,outcome,[9],inactive
same,outcome,[10],inactive
same,outcome,[11],inactive
same,outcome,[12],inactive
same,outcome,[13],inactive
same,outcome,[14],inactive
same,potentiation,[15],18.3% (active)
same,outcome,[16],inactive
same,outcome,[17],inactive
COc1ccc(/C=N/Nc2nc3ccccc3s2)cc1O,outcome,[1],inactive
same,outcome,[2],inactive
same,outcome,[3],inactive
same,outcome,[4],inactive
same,outcome,[5],inactive
same,outcome,[6],inactive
same,outcome,[7],inactive
same,outcome,[8],inactive
same,outcome,[9],inactive
same,outcome,[10],inactive
same,outcome,[11],inactive
same,outcome,[12],inactive
same,outcome,[13],inactive
same,outcome,[14],inactive
same,potentiation,[15],26% (active)
same,outcome,[16],inactive
same,outcome,[17],inactive
CCc1cc2c(SCC(=O)N(C)C3CCS(=O)(=O)C3)ncnc2s1 (stereo not given),outcome,[1],inactive
same,outcome,[2],inactive
same,outcome,[3],inactive
same,potentiation,[4],35% (active)
same,outcome,[5],inactive
same,outcome,[6],inactive
same,outcome,[7],inactive
same,outcome,[8],inactive
same,outcome,[9],inactive
same,outcome,[10],inactive
same,outcome,[11],inactive
same,outcome,[12],inactive
same,outcome,[13],inactive
same,outcome,[14],inactive
same,potentiation,[15],42.5% (active)
same,outcome,[16],inactive
same,outcome,[17],inactive
Cc1ccc2nc(C(=O)N3CCc4c([nH]c5ccccc45)C3c3ccccn3)cn2c1 (stereo not given),outcome,[1],inactive
same,outcome,[2],inactive
same,outcome,[3],inactive
same,outcome,[4],inactive
same,outcome,[5],inactive
same,outcome,[6],inactive
same,outcome,[7],inactive
same,outcome,[8],inactive
same,outcome,[9],inactive
same,outcome,[10],inactive
same,outcome,[11],inactive
same,outcome,[12],inactive
same,outcome,[13],inactive
same,outcome,[14],inactive
same,outcome,[15],inactive
same,outcome,[16],inactive
same,outcome,[17],inactive
COc1ccc(CN(C2CCCCC2C)S(=O)(=O)c2ccc(S(=O)(=O)N(C)C)cc2)cc1OC (stereo not given),outcome,[1],inactive
same,outcome,[2],inactive
same,outcome,[3],inactive
same,potentiation,[4],12% (active)
same,outcome,[5],inactive
same,outcome,[6],inactive
same,outcome,[7],inactive
same,outcome,[8],inactive
same,outcome,[9],inactive
same,outcome,[10],inactive
same,outcome,[11],inactive
same,outcome,[12],inactive
same,outcome,[13],inactive
same,outcome,[14],inactive
same,potentiation,[15],5.84% (active)
same,outcome,[16],inactive
same,outcome,[17],inactive
COc1ccc(OCC(=O)NC2CCCN(Cc3ccc(Cl)cc3)C2)cc1 (stereo not given),outcome,[1],inactive
same,outcome,[2],inactive
same,potentiation,[3],26% (active)
same,outcome,[4],inactive
same,outcome,[5],inactive
same,outcome,[6],inactive
same,outcome,[7],inactive
same,outcome,[8],inactive
same,outcome,[9],inactive
same,outcome,[10],inactive
same,outcome,[11],inactive
same,outcome,[12],inactive
same,outcome,[13],inactive
same,outcome,[14],inactive
same,potentiation,[15],15.2% (active)
same,outcome,[16],inactive
same,outcome,[17],inactive
Cc1ccccc1-c1n[nH]c(=S)n1Cc1ccccc1,outcome,[1],inactive
same,outcome,[2],inactive
same,outcome,[3],inactive
same,outcome,[4],inactive
same,outcome,[5],inactive
same,outcome,[6],inactive
same,outcome,[7],inactive
same,outcome,[8],inactive
same,outcome,[9],inactive
same,outcome,[10],inactive
same,outcome,[11],inactive
same,outcome,[12],inactive
same,outcome,[13],inactive
same,outcome,[14],inactive
same,outcome,[15],inactive
same,outcome,[16],inactive
same,outcome,[17],inactive
Cc1cc(Cl)cc(C)c1OCCCCCn1ccnc1,activation,[1],88% (active)
same,outcome,[2],inactive
same,outcome,[3],inactive
same,outcome,[4],inactive
same,outcome,[5],inactive
same,outcome,[6],inactive
same,outcome,[7],inactive
same,outcome,[8],inactive
same,outcome,[9],inactive
same,outcome,[10],inactive
same,activation,[11],47% (active)
same,outcome,[12],inactive
same,activation,[13],34% (active)
same,outcome,[14],inactive
same,outcome,[15],inactive
same,outcome,[16],inactive
same,outcome,[17],inactive
Cc1cccc(C)c1NC(=O)NCCCN1CCN(c2ccccc2)CC1,outcome,[1],inactive
same,outcome,[2],inactive
same,outcome,[3],inactive
same,outcome,[4],inactive
same,outcome,[5],inactive
same,outcome,[6],inactive
same,outcome,[7],inactive
same,outcome,[8],inactive
same,outcome,[9],inactive
same,outcome,[10],inactive
same,outcome,[11],inactive
same,outcome,[12],inactive
same,outcome,[13],inactive
same,outcome,[14],inactive
same,outcome,[15],inactive
same,outcome,[16],inactive
same,outcome,[17],inactive
Clc1ccc(OCCCc2nc(-c3ccncc3)no2)c(Cl)c1,outcome,[1],inactive
same,outcome,[2],inactive
same,outcome,[3],inactive
same,outcome,[4],inactive
same,inhibition,[5],91% (active)
same,outcome,[6],inactive
same,outcome,[7],inactive
same,outcome,[8],inactive
same,outcome,[9],inactive
same,outcome,[10],inactive
same,outcome,[11],inactive
same,outcome,[12],inactive
same,outcome,[13],inactive
same,inhibition,[14],30.7% (active)
same,outcome,[15],inactive
same,outcome,[16],inactive
same,outcome,[17],inactive
